# Laboratory results published in PubChem BioAssay AID1159580 (chemical genetic matrix, 2015).
# In all, about 5,500 compounds went through this assay and about 2,000 (36%) were called active. Inconclusive results (about 18%) are left out. This is one part of the list. Values without a mark were called inactive. No stated cut-off is given here; in the data, active means normalized growth mostly below about 0.91 (no sharp cut-off); inconclusive means no clear call, values can overlap the other calls; inactive means mostly above about 0.92.
# Experiment: chemical genetic growth profiling, strain panel (AID 1159580);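 further: tested at 20 µM; growth read once vehicle control cultures reached saturation at 30 °C; 1 = growth at the plate median or of vehicle wells; lower values mean less growth of the strain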
# Conditions: growth OD
structure (smiles),measurement,setting,value
CN1CCC[C@@H]1CCO[C@](C)(c1ccccc1)c1ccc(Cl)cc1,normalized growth,"S. cerevisiae deletion strains, locus YJR075W, strain HOC1, active compounds read low",0.92
same,normalized growth,"S. cerevisiae deletion strains, locus YKL009W, strain mrt4, active compounds read low",0.977
same,normalized growth,"S. cerevisiae deletion strains, locus YKL068W, active compounds read low",0.992
same,normalized growth,"S. cerevisiae deletion strains, locus YKL085W, strain MDH1 (second series), active compounds read low",0.995
same,normalized growth,"S. cerevisiae deletion strains, locus YKL085W, strain MDH1, active compounds read low",0.995
same,normalized growth,"S. cerevisiae deletion strains, locus YKL160W, strain elf1, active compounds read low",0.977
same,normalized growth,"S. cerevisiae deletion strains, locus YKL190W, strain CNB1, active compounds read low",0.977
same,normalized growth,"S. cerevisiae deletion strains, locus YKR001C, strain vps1, active compounds read low",1.02
same,normalized growth,"S. cerevisiae deletion strains, locus YKR026C, strain gcn3, active compounds read low",1.02
same,normalized growth,"S. cerevisiae deletion strains, locus YKR091W, strain srl3, active compounds read low",1
same,normalized growth,"S. cerevisiae deletion strains, locus YLL001W, strain dnm1, active compounds read low",0.946
same,normalized growth,"S. cerevisiae deletion strains, locus YLL026W, active compounds read low",0.988
same,normalized growth,"S. cerevisiae deletion strains, locus YLL041C, strain sdh2, active compounds read low",0.992
same,normalized growth,"S. cerevisiae deletion strains, locus YLR027C, strain aat2, active compounds read low",0.98
same,normalized growth,"S. cerevisiae deletion strains, locus YLR039C, strain RIC1, active compounds read low",1.41 [resistant] (active)
same,normalized growth,"S. cerevisiae deletion strains, locus YLR058C, strain SHM2, active compounds read low",0.994
same,normalized growth,"S. cerevisiae deletion strains, locus YLR102C, strain apc9, active compounds read low",0.997
same,normalized growth,"S. cerevisiae deletion strains, locus YLR113W, strain HOG1, active compounds read low",0.969
same,normalized growth,"S. cerevisiae deletion strains, locus YLR221C, strain rsa3, active compounds read low",0.932
same,normalized growth,"S. cerevisiae deletion strains, locus YLR258W, strain gsy2, active compounds read low",0.977
same,normalized growth,"S. cerevisiae deletion strains, locus YLR262C, strain YPT6 (second series), active compounds read low",1.07
same,normalized growth,"S. cerevisiae deletion strains, locus YLR262C, strain YPT6, active compounds read low",1.46 [resistant] (active)
same,normalized growth,"S. cerevisiae deletion strains, locus YLR268W, strain sec22, active compounds read low",0.929
same,normalized growth,"S. cerevisiae deletion strains, locus YLR320W, strain mms22, active compounds read low",0.878
same,normalized growth,"S. cerevisiae deletion strains, locus YLR330W, strain CHS5, active compounds read low",1.02
same,normalized growth,"S. cerevisiae deletion strains, locus YLR342W, strain FKS1 (second series), active compounds read low",0.834
same,normalized growth,"S. cerevisiae deletion strains, locus YLR342W, strain FKS1, active compounds read low",0.893 (active)
same,normalized growth,"S. cerevisiae deletion strains, locus YLR357W, strain rsc2, active compounds read low",1.01
same,normalized growth,"S. cerevisiae deletion strains, locus YLR370C, strain arc18, active compounds read low",0.966
same,normalized growth,"S. cerevisiae deletion strains, locus YLR371W, strain rom2, active compounds read low",0.994
same,normalized growth,"S. cerevisiae deletion strains, locus YLR384C, strain iki3, active compounds read low",1.01
same,normalized growth,"S. cerevisiae deletion strains, locus YLR418C, strain cdc73, active compounds read low",0.682 (active)
same,normalized growth,"S. cerevisiae deletion strains, locus YML016C, strain PPZ1, active compounds read low",1.02
same,normalized growth,"S. cerevisiae deletion strains, locus YML032C, strain rad52, active compounds read low",0.98
same,normalized growth,"S. cerevisiae deletion strains, locus YML120C, strain ndi1, active compounds read low",1
same,normalized growth,"S. cerevisiae deletion strains, locus YML124C, strain tub3, active compounds read low",0.994
same,normalized growth,"S. cerevisiae deletion strains, locus YMR058W, strain fet3, active compounds read low",0.953
same,normalized growth,"S. cerevisiae deletion strains, locus YMR078C, strain ctf18, active compounds read low",0.993
same,normalized growth,"S. cerevisiae deletion strains, locus YMR125W, strain sto1, active compounds read low",0.96
same,normalized growth,"S. cerevisiae deletion strains, locus YMR129W, active compounds read low",0.99
same,normalized growth,"S. cerevisiae deletion strains, locus YMR205C, strain PFK2, active compounds read low",0.955
same,normalized growth,"S. cerevisiae deletion strains, locus YMR223W, strain ubp8, active compounds read low",0.964
same,normalized growth,"S. cerevisiae deletion strains, locus YMR231W, strain pep5, active compounds read low",1.01
same,normalized growth,"S. cerevisiae deletion strains, locus YMR263W, strain SAP30, active compounds read low",0.976
same,normalized growth,"S. cerevisiae deletion strains, locus YMR307W, strain GAS1, active compounds read low",0.92
same,normalized growth,"S. cerevisiae deletion strains, locus YNL067W, strain RPL9B, active compounds read low",0.971
same,normalized growth,"S. cerevisiae deletion strains, locus YNL071W, strain lat1, active compounds read low",0.888 (active)
same,normalized growth,"S. cerevisiae deletion strains, locus YNL128W, strain TEP1, active compounds read low",0.898
same,normalized growth,"S. cerevisiae deletion strains, locus YNL153C, strain GIM3, active compounds read low",1
same,normalized growth,"S. cerevisiae deletion strains, locus YNL183C, strain NPR1, active compounds read low",0.918
same,normalized growth,"S. cerevisiae deletion strains, locus YNL209W, strain ssb2, active compounds read low",0.877 (active)
same,normalized growth,"S. cerevisiae deletion strains, locus YNL233W, strain BNI4, active compounds read low",0.978
same,normalized growth,"S. cerevisiae deletion strains, locus YNL248C, strain rpa49, active compounds read low",0.836 (active)
same,normalized growth,"S. cerevisiae deletion strains, locus YNL250W, strain rad50, active compounds read low",0.986
same,normalized growth,"S. cerevisiae deletion strains, locus YNL271C, strain bni1, active compounds read low",0.986
same,normalized growth,"S. cerevisiae deletion strains, locus YNL298W, strain CLA4, active compounds read low",0.988
same,normalized growth,"S. cerevisiae deletion strains, locus YNL307C, strain MCK1, active compounds read low",0.96
same,normalized growth,"S. cerevisiae deletion strains, locus YNL322C, strain KRE1 (second series), active compounds read low",1.02
same,normalized growth,"S. cerevisiae deletion strains, locus YNL322C, strain KRE1, active compounds read low",1.01
same,normalized growth,"S. cerevisiae deletion strains, locus YNR049C, strain mso1, active compounds read low",1.01
same,normalized growth,"S. cerevisiae deletion strains, locus YNR052C, strain pop2, active compounds read low",0.971
same,normalized growth,"S. cerevisiae deletion strains, locus YOL006C, strain TOP1, active compounds read low",0.417 (active)
same,normalized growth,"S. cerevisiae deletion strains, locus YOL012C, strain htz1",0.791
same,normalized growth,"S. cerevisiae deletion strains, locus YOL147C, strain pex11, active compounds read low",0.999
same,normalized growth,"S. cerevisiae deletion strains, locus YOR001W, strain rrp6, active compounds read low",0.951
same,normalized growth,"S. cerevisiae deletion strains, locus YOR061W, strain CKA2, active compounds read low",1.01
same,normalized growth,"S. cerevisiae deletion strains, locus YOR069W, strain VPS5, active compounds read low",1
same,normalized growth,"S. cerevisiae deletion strains, locus YOR070C, strain gyp1, active compounds read low",0.974
same,normalized growth,"S. cerevisiae deletion strains, locus YOR080W, strain dia2, active compounds read low",0.994
same,normalized growth,"S. cerevisiae deletion strains, locus YOR083W, strain WHI5, active compounds read low",0.93
same,normalized growth,"S. cerevisiae deletion strains, locus YOR106W, strain vam3, active compounds read low",0.914
same,normalized growth,"S. cerevisiae deletion strains, locus YOR136W, strain idh2, active compounds read low",0.991
same,normalized growth,"S. cerevisiae deletion strains, locus YOR144C, strain elg1, active compounds read low",1
same,normalized growth,"S. cerevisiae deletion strains, locus YOR184W, strain ser1, active compounds read low",0.999
same,normalized growth,"S. cerevisiae deletion strains, locus YOR231W, strain MKK1, active compounds read low",0.991
same,normalized growth,"S. cerevisiae deletion strains, locus YOR265W, strain rbl2, active compounds read low",0.998
same,normalized growth,"S. cerevisiae deletion strains, locus YOR270C, strain vph1, active compounds read low",0.616 (active)
same,normalized growth,"S. cerevisiae deletion strains, locus YOR290C, strain snf2, active compounds read low",0.957
same,normalized growth,"S. cerevisiae deletion strains, locus YOR316C, strain cot1, active compounds read low",0.993
same,normalized growth,"S. cerevisiae deletion strains, locus YPL051W, strain arl3, active compounds read low",0.94
same,normalized growth,"S. cerevisiae deletion strains, locus YPL055C, strain LGE1, active compounds read low",0.782
same,normalized growth,"S. cerevisiae deletion strains, locus YPL078C, strain atp4, active compounds read low",0.916
same,normalized growth,"S. cerevisiae deletion strains, locus YPL106C, strain sse1, active compounds read low",1.02
same,normalized growth,"S. cerevisiae deletion strains, locus YPL240C, strain hsp82, active compounds read low",0.992
same,normalized growth,"S. cerevisiae deletion strains, locus YPL241C, strain CIN2, active compounds read low",0.999
same,normalized growth,"S. cerevisiae deletion strains, locus YPL256C, strain CLN2, active compounds read low",0.979
same,normalized growth,"S. cerevisiae deletion strains, locus YPR119W, strain clb2, active compounds read low",0.998
same,normalized growth,"S. cerevisiae deletion strains, locus YPR141C, strain kar3, active compounds read low",0.997
same,normalized growth,"S. cerevisiae deletion strains, locus YPR163C, strain tif3, active compounds read low",0.975
same,normalized growth,"S. cerevisiae deletion strains, locus YPR167C, strain met16, active compounds read low",0.991
same,normalized growth,"S. cerevisiae deletion strains, strain wtn01, active compounds read low",0.959
same,normalized growth,"S. cerevisiae strains, strain wild type, active compounds read low",0.99
